Percent Effect data for 11 compounds are collected here from ChEMBL document CHEMBL3988442, “University of Dundee, Small-Polar-MMV Screening Library” (2021).

For some of these results: Entries with a potency or affinity are not part of this list.

Holding throughout (set-up): scale not given: direction of the effect not stated beside the values
In assay [1] the target is Protein translocase subunit SecA (Escherichia coli (strain K12)) (UniProt P10408). Briefly: Assay to Identify E. coli SecA ATPase Inhibitors. It counts as functional. To be noted: 30 µM.
Protein translocase subunit SecA (Escherichia coli (strain K12)), sequence (P10408 whole entry): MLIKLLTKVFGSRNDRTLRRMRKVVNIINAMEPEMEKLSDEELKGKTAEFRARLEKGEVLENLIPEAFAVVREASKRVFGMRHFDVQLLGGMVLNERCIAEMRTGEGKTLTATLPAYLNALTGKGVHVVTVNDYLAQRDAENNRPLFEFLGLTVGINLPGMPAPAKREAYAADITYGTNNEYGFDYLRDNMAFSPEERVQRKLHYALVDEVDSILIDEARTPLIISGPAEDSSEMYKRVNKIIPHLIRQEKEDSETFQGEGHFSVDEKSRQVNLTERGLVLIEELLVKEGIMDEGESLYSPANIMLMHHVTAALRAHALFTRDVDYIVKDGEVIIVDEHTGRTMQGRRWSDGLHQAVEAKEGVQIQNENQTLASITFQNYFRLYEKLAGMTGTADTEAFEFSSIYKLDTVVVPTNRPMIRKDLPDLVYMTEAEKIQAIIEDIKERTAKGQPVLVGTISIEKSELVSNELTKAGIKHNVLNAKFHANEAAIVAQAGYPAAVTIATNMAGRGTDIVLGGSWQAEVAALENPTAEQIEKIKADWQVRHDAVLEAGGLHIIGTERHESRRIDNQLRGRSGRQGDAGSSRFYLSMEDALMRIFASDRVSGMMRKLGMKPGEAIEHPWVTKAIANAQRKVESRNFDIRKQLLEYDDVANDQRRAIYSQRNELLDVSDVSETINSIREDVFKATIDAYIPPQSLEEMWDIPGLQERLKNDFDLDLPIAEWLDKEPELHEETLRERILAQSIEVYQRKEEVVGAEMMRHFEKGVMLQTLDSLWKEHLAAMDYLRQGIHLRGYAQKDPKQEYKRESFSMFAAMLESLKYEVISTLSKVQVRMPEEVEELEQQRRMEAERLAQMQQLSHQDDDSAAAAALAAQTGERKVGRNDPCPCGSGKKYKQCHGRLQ
Assay [2] has as its target T1, Ubiquitin-activating enzyme e1, putative (Leishmania donovani (strain BPK282A1)) (UniProt E9BSI1).
T1 sequence (whole entry): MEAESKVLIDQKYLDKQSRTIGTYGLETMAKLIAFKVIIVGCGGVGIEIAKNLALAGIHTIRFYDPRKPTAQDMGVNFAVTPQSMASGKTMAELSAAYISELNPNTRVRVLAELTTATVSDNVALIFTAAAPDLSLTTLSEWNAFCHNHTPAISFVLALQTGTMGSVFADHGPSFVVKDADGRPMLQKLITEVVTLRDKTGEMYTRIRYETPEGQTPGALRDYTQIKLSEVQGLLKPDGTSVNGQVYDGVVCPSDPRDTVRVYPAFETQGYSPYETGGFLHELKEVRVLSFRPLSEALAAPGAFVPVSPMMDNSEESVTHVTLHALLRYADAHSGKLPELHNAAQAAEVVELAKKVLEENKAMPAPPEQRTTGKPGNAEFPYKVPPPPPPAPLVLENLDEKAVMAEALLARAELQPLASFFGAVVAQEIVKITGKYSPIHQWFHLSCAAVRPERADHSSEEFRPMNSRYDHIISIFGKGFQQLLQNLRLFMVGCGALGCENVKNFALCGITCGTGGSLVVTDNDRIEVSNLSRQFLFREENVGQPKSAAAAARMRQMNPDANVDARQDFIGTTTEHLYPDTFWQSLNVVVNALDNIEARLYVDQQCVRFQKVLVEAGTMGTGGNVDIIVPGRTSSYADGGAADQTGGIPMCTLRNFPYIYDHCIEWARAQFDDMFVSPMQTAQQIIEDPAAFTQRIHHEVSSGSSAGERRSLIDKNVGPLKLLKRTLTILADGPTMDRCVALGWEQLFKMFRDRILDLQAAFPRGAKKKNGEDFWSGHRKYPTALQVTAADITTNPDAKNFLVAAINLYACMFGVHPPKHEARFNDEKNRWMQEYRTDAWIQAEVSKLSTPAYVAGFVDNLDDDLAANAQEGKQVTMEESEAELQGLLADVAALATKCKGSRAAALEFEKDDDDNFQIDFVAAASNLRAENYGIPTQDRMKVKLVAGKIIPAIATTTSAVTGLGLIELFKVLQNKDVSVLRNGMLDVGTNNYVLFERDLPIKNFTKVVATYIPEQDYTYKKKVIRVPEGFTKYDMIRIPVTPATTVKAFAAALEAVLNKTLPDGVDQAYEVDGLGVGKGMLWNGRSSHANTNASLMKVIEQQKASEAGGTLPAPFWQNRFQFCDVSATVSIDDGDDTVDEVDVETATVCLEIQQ
The assay can be described thus: Leishmania donovani Ubiquitin Activating Enzyme (LdE1). To be noted: 30 µM. The class given is functional.

The target of assay [3] is AMP-activated protein kinase, AMPK (Homo sapiens) (UniProt P54646+O43741+P54619+Q9UGJ0+Q9Y478+Q13131+Q9UGI9). Briefly: AMP-dependent Kinase enzyme assay. An in vitro enzyme assay that detects ADP turnover that is directly proportional to AMPK activity. This uses naive AMPK that is activated during the assay with MK-8722. The class given is functional. To be noted: 30 µM.

Assay [4] has as its target Sialic acid-binding Ig-like lectin 9 (Homo sapiens) (UniProt Q9Y336). The assay can be described thus: Hs-Siglec9 ALPHAscreen SOP 20170721. To be noted: 10 µM. Background: In Alpha technology, singlet oxygen from a donor bead excites a nearby acceptor bead.
The test system of the next assay is Trypanosoma cruzi. The assay can be described thus: Trypanosoma cruzi phosphomannomutase and mannose-1-phosphate guanylyltransferase assay. It counts as functional. As to conditions: 10 µM.
Assay [5] has as its target T2, Arginase-2, mitochondrial (Homo sapiens) (UniProt P78540).
T2 sequence (whole entry): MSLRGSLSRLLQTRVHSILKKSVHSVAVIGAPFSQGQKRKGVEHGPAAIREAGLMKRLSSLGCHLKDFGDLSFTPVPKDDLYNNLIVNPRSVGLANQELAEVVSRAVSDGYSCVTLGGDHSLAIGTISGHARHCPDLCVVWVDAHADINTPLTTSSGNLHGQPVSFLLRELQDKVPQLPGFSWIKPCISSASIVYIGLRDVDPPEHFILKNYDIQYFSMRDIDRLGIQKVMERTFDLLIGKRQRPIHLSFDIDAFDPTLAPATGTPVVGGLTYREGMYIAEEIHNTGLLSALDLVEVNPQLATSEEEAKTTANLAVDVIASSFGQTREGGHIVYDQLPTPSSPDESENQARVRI
The assay can be described thus: in vitro enzyme assay to detect the production of urea directly proportional to the activity of Arginase II. Also: in the data most compounds retested in dose-response had high values. As to conditions: 33.3 µM. The class given is functional.

Assay [6] concerns the target T3, Proteasome subunit beta (Trypanosoma cruzi) (UniProt O96673).
T3 sequence (whole entry): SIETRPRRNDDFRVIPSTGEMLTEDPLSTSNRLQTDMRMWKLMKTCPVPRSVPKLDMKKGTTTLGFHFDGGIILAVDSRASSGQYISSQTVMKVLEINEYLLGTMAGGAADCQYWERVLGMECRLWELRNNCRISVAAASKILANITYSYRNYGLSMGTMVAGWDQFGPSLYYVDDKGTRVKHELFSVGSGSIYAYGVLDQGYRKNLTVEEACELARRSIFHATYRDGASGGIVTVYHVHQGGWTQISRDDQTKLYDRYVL
The assay can be described thus: Trypanosoma cruzi proteasome chymotrypsin-like activity (TcProtChymo) assay. Also: in the data most compounds retested in dose-response had high values. It counts as functional. As to conditions: 9.37 µM.

A further assay is filed under the species Homo sapiens. The assay can be described thus: To identify inhibition of the IFN signalling (Jak-Stat) pathway via expression of an eGFP reporter gene under the control of an IFN-stimulated response element (ISRE) containing MxA promoter. As to conditions: 30 µM. The class given is functional. For orientation: In a reporter assay the amount or activity of a reporter protein is the signal.

Assay [7] deals with T4, Tyrosyl-tRNA synthetase, putative (Trypanosoma cruzi (strain CL Brener)) (UniProt Q4DSP6).
T4 sequence (whole entry): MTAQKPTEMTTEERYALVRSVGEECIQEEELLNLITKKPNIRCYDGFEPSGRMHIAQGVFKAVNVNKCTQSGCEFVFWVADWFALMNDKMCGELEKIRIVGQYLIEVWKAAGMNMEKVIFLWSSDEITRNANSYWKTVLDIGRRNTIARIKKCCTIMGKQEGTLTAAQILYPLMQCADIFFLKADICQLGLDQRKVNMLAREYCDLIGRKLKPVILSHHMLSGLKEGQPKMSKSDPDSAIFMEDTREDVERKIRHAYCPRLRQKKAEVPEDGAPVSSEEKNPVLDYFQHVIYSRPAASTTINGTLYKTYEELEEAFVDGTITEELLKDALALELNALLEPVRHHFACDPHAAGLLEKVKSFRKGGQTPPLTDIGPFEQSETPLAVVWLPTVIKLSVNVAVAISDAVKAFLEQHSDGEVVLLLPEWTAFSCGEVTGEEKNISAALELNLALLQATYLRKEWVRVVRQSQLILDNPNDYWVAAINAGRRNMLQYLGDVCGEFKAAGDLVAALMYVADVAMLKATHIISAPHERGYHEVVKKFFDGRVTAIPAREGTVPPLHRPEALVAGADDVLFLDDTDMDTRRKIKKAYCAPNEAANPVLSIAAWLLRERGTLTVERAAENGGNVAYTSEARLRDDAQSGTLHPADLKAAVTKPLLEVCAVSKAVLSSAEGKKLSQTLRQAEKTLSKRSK
The assay can be described thus: Trypanosoma cruzi tyrosyl tRNA synthetase (TcYRS) _High Tyrosine SOP. Also: in the data most compounds retested in dose-response had high values. It counts as functional. To be noted: 30 µM.

Assay [8] has as its target T4, Tyrosyl-tRNA synthetase, putative (Trypanosoma cruzi (strain CL Brener)). The assay can be described thus: Trypanosoma cruzi tyrosyl tRNA synthetase (TcYRS) SOP. The class given is functional. As to conditions: 30 µM.
The target in assay [9] is Chromo domain-containing protein 1 (Saccharomyces cerevisiae (strain ATCC 204508 / S288c) (Baker's yeast)) (UniProt P32657). The assay can be described thus: ScCHD-1 Enzyme Inhibition Assay. Also: in the data most compounds retested in dose-response had high values. The class given is functional. To be noted: 30 µM.
Chromo domain-containing protein 1 (Saccharomyces cerevisiae (strain ATCC 204508 / S288c) (Baker's yeast)), sequence (P32657 whole entry, the tested form may be a part): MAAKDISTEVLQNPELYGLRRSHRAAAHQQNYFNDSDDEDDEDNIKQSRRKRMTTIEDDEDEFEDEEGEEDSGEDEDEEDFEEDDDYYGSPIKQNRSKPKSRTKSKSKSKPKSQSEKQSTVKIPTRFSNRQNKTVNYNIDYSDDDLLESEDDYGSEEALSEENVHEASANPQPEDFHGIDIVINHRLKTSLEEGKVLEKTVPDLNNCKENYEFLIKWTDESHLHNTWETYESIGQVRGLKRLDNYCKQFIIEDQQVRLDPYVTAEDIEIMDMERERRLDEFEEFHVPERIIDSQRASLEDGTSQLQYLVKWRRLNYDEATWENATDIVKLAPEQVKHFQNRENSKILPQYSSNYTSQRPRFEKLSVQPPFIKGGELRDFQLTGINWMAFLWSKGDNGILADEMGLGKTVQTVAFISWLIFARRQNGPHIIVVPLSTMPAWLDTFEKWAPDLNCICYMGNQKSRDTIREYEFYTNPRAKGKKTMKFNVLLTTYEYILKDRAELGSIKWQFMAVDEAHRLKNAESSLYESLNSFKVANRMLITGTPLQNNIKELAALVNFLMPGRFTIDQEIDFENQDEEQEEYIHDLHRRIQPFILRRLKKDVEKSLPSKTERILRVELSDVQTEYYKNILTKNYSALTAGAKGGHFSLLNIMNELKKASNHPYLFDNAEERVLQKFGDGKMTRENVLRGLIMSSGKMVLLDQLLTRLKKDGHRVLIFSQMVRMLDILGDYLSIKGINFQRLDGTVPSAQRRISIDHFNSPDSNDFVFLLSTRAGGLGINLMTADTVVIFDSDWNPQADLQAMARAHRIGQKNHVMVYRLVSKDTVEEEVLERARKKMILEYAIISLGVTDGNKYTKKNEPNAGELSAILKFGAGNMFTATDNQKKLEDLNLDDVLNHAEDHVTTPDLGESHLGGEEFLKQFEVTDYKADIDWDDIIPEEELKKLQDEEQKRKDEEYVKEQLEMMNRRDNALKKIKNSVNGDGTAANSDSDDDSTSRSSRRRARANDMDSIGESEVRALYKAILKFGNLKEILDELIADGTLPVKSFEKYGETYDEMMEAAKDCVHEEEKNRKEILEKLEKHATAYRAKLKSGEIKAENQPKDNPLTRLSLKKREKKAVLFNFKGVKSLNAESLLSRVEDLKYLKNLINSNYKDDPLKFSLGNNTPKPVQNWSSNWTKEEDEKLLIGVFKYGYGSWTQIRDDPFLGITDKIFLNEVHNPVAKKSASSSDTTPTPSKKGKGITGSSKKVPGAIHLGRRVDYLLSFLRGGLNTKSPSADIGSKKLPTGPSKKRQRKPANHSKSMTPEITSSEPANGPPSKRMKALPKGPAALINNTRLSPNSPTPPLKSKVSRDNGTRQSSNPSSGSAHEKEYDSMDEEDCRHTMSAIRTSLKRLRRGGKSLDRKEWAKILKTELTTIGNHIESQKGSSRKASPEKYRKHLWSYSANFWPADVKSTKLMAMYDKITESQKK

Sialic acid-binding Ig-like lectin 9 (Homo sapiens), sequence (Q9Y336 whole entry): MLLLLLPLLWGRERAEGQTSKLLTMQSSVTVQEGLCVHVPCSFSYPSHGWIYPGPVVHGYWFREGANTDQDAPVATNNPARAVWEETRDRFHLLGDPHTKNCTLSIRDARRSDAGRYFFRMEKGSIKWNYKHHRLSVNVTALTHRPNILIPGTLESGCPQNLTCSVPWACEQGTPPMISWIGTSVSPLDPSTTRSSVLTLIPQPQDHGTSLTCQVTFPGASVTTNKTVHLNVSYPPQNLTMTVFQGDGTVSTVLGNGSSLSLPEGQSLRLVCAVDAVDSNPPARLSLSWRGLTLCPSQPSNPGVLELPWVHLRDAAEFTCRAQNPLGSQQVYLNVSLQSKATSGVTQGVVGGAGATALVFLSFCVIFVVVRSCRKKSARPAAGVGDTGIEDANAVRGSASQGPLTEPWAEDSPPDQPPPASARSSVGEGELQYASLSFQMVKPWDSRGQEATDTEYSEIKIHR

On to `O=S(=O)(C1CC1)N1CCO[C@H]2[C@H](OCC3CCCC3)CC[C@@H]21`, for which the Percent Effect is -4.67% in [1]; 0% in assay [2]; 1.22% in assay [3]; -1.17% in assay [4]; 4.83% in the assay with Trypanosoma cruzi; -45.7% in assay [5]. The Percent Effect in assay [6] was 2.05%; in the assay filed under Homo sapiens, -5.99%; in assay [7], 0%; in [8] it was 5%; in assay [9], -4.13%.
With `Cc1nn(C)c(C)c1C1COCCN1C(=O)c1cnc(N)c(Cl)c1` (stereo unspecified), the Percent Effect is -2.77% in [1]; 23.4% in assay [2]; 2.76% in assay [3]; -1.47% in assay [4]; -2.62% in the assay with Trypanosoma cruzi; 0.356% in [5]. Besides, the Percent Effect in assay [6] is 10.1%; in the assay filed under Homo sapiens, 4.22%; in assay [7], 3.88%; in assay [8], 19.5%; in [9], -7.54%.
In the case of `O=S(=O)(c1cccs1)N1CCCn2cnc(CN3CCCC3)c2C1`, the Percent Effect in [1] was -4.49%; in assay [2], 10.7%; in assay [3], -0.197%; in assay [4] it was 0.986%; with Trypanosoma cruzi, -3.48%; in [5] it was -60.4%. Moreover, the Percent Effect was 13.8% in assay [6]; 7.16% in the assay listed under Homo sapiens; 4.17% in assay [7]; 12.5% in assay [8]; -7.45% in assay [9].
In the case of `CN1CCCN(C(=O)c2ccc3c(c2)nc(N2CCOCC2)n3C)CC1`, the Percent Effect was -0.416% in assay [1]; 4.17% in assay [2]; -3.77% in assay [3]; -0.695% in assay [4]; -3.6% with Trypanosoma cruzi; -0.883% in [5]. The Percent Effect was 18.2% in [6]; 21.6% in the assay filed under Homo sapiens; 2.1% in [7]; 2.56% in [8]; -1.63% in assay [9].
With `O=C(c1ccc(O)cc1)N1CCN(C(=O)c2ccc3c(c2)COC3)CC1`, the Percent Effect is -4.15% in assay [1]; 10.1% in assay [2]; -4.98% in [3]; 13.3% in [4]; -1.98% in the assay with Trypanosoma cruzi; -2.66% in [5]. Also, the Percent Effect in [6] was 4.01%; in the assay listed under Homo sapiens, -19.9%; in assay [7] it was 4.43%; in assay [8], 8.86%; in assay [9], -6.29%.
Consider `C1CCCN(c2nc(C3CC3)ns2)CC1`, for which the Percent Effect in [1] is -7.97%; in [2], -5.48%; in assay [3], -19.9%; in assay [4], 6.34%; with Trypanosoma cruzi, -4.31%; in [5], -2.27%. Further, the Percent Effect in assay [6] is 12.2%; in the assay filed under Homo sapiens, 30.1%; in assay [7], -4.3%; in [8], -10%; in [9], -3.08%.
On to `COC(=O)CCC(=O)N1CCc2[nH]nc(-c3ccc(F)c(F)c3)c2C1`, for which the Percent Effect is -3.6% in assay [1]; 0% in [2]; 8.72% in assay [3]; -7.28% in assay [4]; -3.81% with Trypanosoma cruzi; 1.24% in assay [5]. For the same compound, the Percent Effect in assay [6] is -3.35%; in the assay filed under Homo sapiens it was 9.05%; in assay [7] it was 2.15%; in assay [8], 8.64%; in assay [9] it was -0.244%.
With `O=C(c1ccccn1)N1CCn2cnc(COCC3CC3)c2C1`, the Percent Effect in assay [1] was -2.21%; in assay [2] it was 0%; in [3], 3.19%; in assay [4], 4.7%; with Trypanosoma cruzi, -2.86%; in assay [5], 3.23%. Also, the Percent Effect in assay [6] is 9.57%; in the assay listed under Homo sapiens, -0.697%; in [7] it was -10.6%; in assay [8] it was -16.7%; in [9] it was -11%.
Regarding `CSCC[C@H](NC(=O)Cn1ccc2c(Cl)cccc21)C(=O)O`, the Percent Effect in assay [1] is 0.448%; in assay [2], 12%; in assay [3] it was 2.92%; in [4] it was 2.75%; in the assay on Trypanosoma cruzi it was -3.93%; in assay [5], -6.87%. Moreover, the Percent Effect is 15.2% in assay [6]; -1.36% in the assay filed under Homo sapiens; 3.17% in assay [7]; 7.69% in assay [8]; -6.56% in assay [9].
For the compound `Cc1nccn1CCC1CCCCN1Cc1ccc(N(C)C)nc1` (stereo unspecified), the Percent Effect is -1.41% in assay [1]; 5.33% in assay [2]; -3.72% in [3]; -2.2% in assay [4]; -6.91% with Trypanosoma cruzi; 4.69% in assay [5]. The Percent Effect in assay [6] is 21.4%; in the assay filed under Homo sapiens, 9.79%; in [7], 0.546%; in assay [8] it was 11.1%; in assay [9], -5.71%.
`Cc1ccc(S(=O)(=O)NC(=O)c2cccc3c2OCCO3)c(C)c1`: the Percent Effect in assay [1] is -2.98%; in assay [2] it was -5.48%; in assay [3] it was 7.47%; in [4], -1.04%; with Trypanosoma cruzi it was -3.33%; in assay [5], 4.54%. The Percent Effect in [6] is 9.94%; in the assay filed under Homo sapiens, 5.47%; in assay [7], -10.8%; in assay [8], -12.5%; in assay [9], -2.7%.
